Results filed as inconclusive are left out. Active and inactive are the calls of the source. Rule for the calls: active = hit-call score of the fitted dose curve at least 0.9, where 1 is the maximum; inconclusive = response in the unintended direction; inactive = score below 0.9.
read-out: xenobiotic metabolism (CYP1A1), CYP1A1 (gene 1543); test: CLD_CYP1A1_6hr: CellzDirect (CLD) Gene Expression Assay for xenobiotic metabolism (CYP1A1) at 6 hours (AID 2283661);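 for AC50: potency for transcript induction above DMSO vehicle baseline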
Method: CLD_6hr is a cell-based, multiplexed-readout assay that uses hepatocyte, a human liver primary cell, with measurements taken at 6 hours after chemical dosing in a 96-well plate.CLD_CYP1A1_6hr is one of 16 assay component(s) measured or calculated from the CLD_6hr assay. It is designed to make measurements of mRNA induction, a form of inducible reporter, as detected with chemiluminescence signals by Quantitative Nuclease Protection Assay (qNPA) technology.Data from the assay component CLD_CYP1A1_6hr was analyzed at the endpoint, CLD_CYP1A1_6hr, in the positive analysis fitting direction relative to DMSO as the negative control and baseline of activity. Using a type of inducible reporter, gain-of-signal activity can be used to understand changes in the reporter gene as they relate to the gene CYP1A1. Furthermore, this assay endpoint can be referred to as a primary readout. To generalize the intended target to other relatable targets, this assay endpoint is annotated to the cyp intended target family, where subfamily is xenobiotic metabolism.
Human hepatocyte cultures were treated daily for two consecutive days with fresh dosing solutions containing appropriate concentrations of the 320 ToxCast chemicals (chemical identities were blinded to CellzDirect and other ToxCast collaborators), vehicle control (0.2% DMSO), and positive control inducers as summarized in Table 1. Due to the large number of treatment groups and chemicals examined, the ToxCast chemicals were divided into two groups (spanning two independent cultures of hepatocytes from separate donor preparations (Hu778: ToxCast plates 1 and 2; Hu776: ToxCast plates 3 and 4). Each preparation of human hepatocyte cultures was treated with respective vehicle control, medium only control, set of six positive controls/reference chemicals for the five hepatic receptor pathways, and a subset of eight of the ToxCast chemicals (indoxacarb, pyrithiobac-sodium, norflurazon, cyhalofop-butyl, methomyl, thiram, acetochlor, and propiconazole). These replicate data, coupled with internal replicates designed within the blinded ToxCast chemical library, provided additional data to evaluate interindividual differences between hepatocyte preparations and their potential impact on chemical profiles.Cell morphology and integrity were evaluated using phase-contrast microscopy as an indicator of hepatocyte cell health (Tyson & Green, 1987). Cultures for each treatment group (i.e., media, vehicle [0.2% DMSO], positive control inducers [multiple concentrations], and the ToxCast chemicals [multiple concentrations]) were observed and cell morphology was assessed relative to vehicle control cultures at each harvest time point (0, 6, 24, or 48 h). […] Images were evaluated at the conclusion of the study to assess changes in cell integrity and account for the effects of chemical exposure on uncharacteristic changes in concentration-dependent gene expression profiles. The results from these determinations of apparent cytotoxicity were annotated (yes/no) alongside the corresponding qNPA data for reference.At the conclusion of each treatment period, hepatocyte cultures (96-well) were washed with 1 volume of HBSS, lysed by addition of 25 ul ArrayPlate lysis buffer (HTG, Tucson, AZ), and 70 ul/well of Denaturation Oil, denatured by incubation at 95C for 10 min, and frozen at approximately -70C until analysis by nuclease protection assay (qNPA) (Roberts et al., 2007). For qNPA analysis, cell lysates were thawed at 50C for approximately 30 min, qNPA probes were added, and samples were incubated at 95C for 10 min to begin the detection process by denaturing the target RNA, dissociating the duplexes and secondary structure hybridization. At the conclusion of the hybridization period, S1 nuclease reagent was added to each sample to digest all nonprotected nucleotides at 50C for 60-90 min. […]

SMILES | outcome | AC50
O=C(NC(=O)c1c(F)cccc1F)Nc1ccc(OC(F)(F)C(F)OC(F)(F)F)c(Cl)c1 (stereo not given) | inactive | 
Oc1cc(Cl)ccc1Oc1ccc(Cl)cc1Cl | inactive | 
COC(=O)c1ccccc1S(=O)(=O)NC(=O)Nc1nc(C)nc(OC)n1 |  | 20 µM (active)
COP(=O)(OC)OC=C(Cl)Cl |  | 1.9 µM (active)
CCCN(CCOc1c(Cl)cc(Cl)cc1Cl)C(=O)n1ccnc1 |  | 0.0868 µM (active)
COP(=S)(OC)Oc1ccc(SC)c(C)c1 |  | 5.13 µM (active)
CC(C)(C)C(O)C(Oc1ccc(Cl)cc1)n1cncn1 (stereo not given) |  | 1.55 µM (active)
CNC(=O)CSP(=S)(OC)OC |  | 0.275 µM (active)
O=[N+]([O-])/N=C1\NCCN1Cc1ccc(Cl)nc1 | inactive | 
CCOC1Oc2ccc(OS(C)(=O)=O)cc2C1(C)C (stereo not given) |  | 3.97 µM (active)
CCC(C)(NC(=O)c1cc(Cl)c(C)c(Cl)c1)C(=O)CCl (stereo not given) | inactive | 
CCOc1nc(NC)nc(NC(=O)NS(=O)(=O)c2ccccc2C(=O)OC)n1 | inactive | 
OCCOc1ccccc1 | inactive | 
CCOCN(C(=O)CCl)c1c(C)cccc1CC | inactive | 
CCc1ccc(C(=O)NN(C(=O)c2cc(C)cc(C)c2)C(C)(C)C)cc1 |  | 7.56 µM (active)
CNC(=O)Oc1ccccc1OC(C)C | inactive | 
CC(C)N(C(=O)COc1nnc(C(F)(F)F)s1)c1ccc(F)cc1 | inactive | 
Cc1cc(C)nc(NC(=O)NS(=O)(=O)c2ccccc2C(=O)OC2COC2)n1 | inactive | 
Oc1ccc(Cl)cc1Cc1ccccc1 | inactive | 
O=C(O)COc1ccc(Cl)cc1Cl |  | 0.459 µM (active)

SMILES | outcome | AC50
O=S(=O)(O)C(F)(F)C(F)(F)C(F)(F)C(F)(F)C(F)(F)C(F)(F)C(F)(F)C(F)(F)F | inactive | 
ClC1C(Cl)C(Cl)C(Cl)C(Cl)C1Cl (stereo not given) | inactive | 
COc1cc(OC)nc(NC(=O)NS(=O)(=O)c2cc(NC=O)ccc2C(=O)N(C)C)n1 | inactive | 
CC(C)(C)C(O)/C(=C\c1ccc(Cl)cc1Cl)n1cncn1 (stereo not given) |  | 1.89 µM (active)
CC(C)OC(=O)Nc1cccc(Cl)c1 |  | 3.3 µM (active)
C[C@H]1[C@H](c2ccc(Cl)cc2)SC(=O)N1C(=O)NC1CCCCC1 | inactive | 
CN1CSC(=S)N(C)C1 | inactive | 
COC(=O)c1ccccc1CS(=O)(=O)NC(=O)Nc1nc(OC)cc(OC)n1 |  | 20 µM (active)
COc1nn(CSP(=S)(OC)OC)c(=O)s1 |  | 1.25 µM (active)
CC1(C)C(C=C(Cl)Cl)C1C(=O)OC(C#N)c1ccc(F)c(Oc2ccccc2)c1 (stereo not given) |  | 20 µM (active)
Clc1ccccc1-c1nnc(-c2ccccc2Cl)nn1 | inactive | 
N#Cc1c(Cl)c(Cl)c(Cl)c(C#N)c1Cl |  | 36.8 µM (active)
CC1(c2ccc(Oc3ccccc3)cc2)OC(=O)N(Nc2ccccc2)C1=O (stereo not given) | inactive | 
COC(=O)c1ccccc1S(=O)(=O)NC(=O)N(C)c1nc(C)nc(OC)n1 |  | 20 µM (active)
O=C(Nc1ccccc1)Nc1cnns1 |  | 1.87 µM (active)
CCC(C)Nc1c([N+](=O)[O-])cc(C(C)(C)C)cc1[N+](=O)[O-] (stereo not given) |  | 3.41 µM (active)
Cc1[nH]c(=O)n(C(C)(C)C)c(=O)c1Cl |  | 20 µM (active)
CNC(=O)/C=C(\C)OP(=O)(OC)OC | inactive | 
O=C(O)C(F)(F)C(F)(F)C(F)(F)C(F)(F)C(F)(F)C(F)(F)C(F)(F)F | inactive | 
CCN(CC)C(=O)SCc1ccc(Cl)cc1 | inactive | 
